From PubChem BioAssay (NCI) come the findings set out here.

Each structure is given as a SMILES string. The panel holds about 83,000 compounds, 20% with a hit somewhere; the sample as a whole holds those more often.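 Negative percent growth values reflect cell death: -40 means 40% of the cells present at the start died, and -100 means all died.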 Unmarked numbers belong to inactive results. The source made the active and inactive calls. Rule for the calls: active = growth percent below 10; inactive = the rest.

Some test systems named below: HCT-15 colon; HT29 colon; SNB-75 CNS; SNB-19 CNS; U251 CNS; PC-3 prostate; SK-MEL-5 melanoma; UACC-62 melanoma; LOX IMVI melanoma; SK-MEL-28 melanoma.
Assay in all cases: NCI-60 one-dose screen, 48 h (100 = growth as untreated, 0 = no growth, -100 = all killed)
Holding throughout (details): 10 µM unless noted

As for `COc1ccc(NC(=O)CSc2nnc(-c3cc(-c4ccccc4)nc4ccccc34)n2-c2ccccc2)cc1`, the growth is 95.4% in the experiment on HCT-15 colon; 106% with HT29 colon; 79.3% in the experiment on SNB-75 CNS; 93.5% in the experiment on SNB-19 CNS; 100% in the experiment with U251 CNS; 73.2% in the experiment on PC-3 prostate. The growth is 90.8% in the experiment on SK-MEL-5 melanoma, 73.8% with UACC-62 melanoma, 97.3% in the experiment with LOX IMVI melanoma and 95.7% in the experiment with SK-MEL-28 melanoma.
Consider `COc1ccccc1NC(=O)N/C(N)=N/c1nc2ccccc2s1`, for which the growth in the experiment on HCT-15 colon is 16.5%; in the experiment on HT29 colon, 8.24% (active); in the experiment on SNB-75 CNS it was 22.6%; with SNB-19 CNS, 37.5%; with U251 CNS it was 18.3%; in the experiment with PC-3 prostate, 25%. For the same compound, the growth is 23.7% with SK-MEL-5 melanoma, 31.4% with UACC-62 melanoma, 34.3% in the experiment on LOX IMVI melanoma and 53.4% with SK-MEL-28 melanoma.
Take `O=C(COc1ccc(/C=C2\Oc3ccccc3C2=O)cc1)Nc1nc2ccccc2s1`: the growth in the experiment on HCT-15 colon is 98.2%; with HT29 colon, 93.2%; in the experiment with SNB-75 CNS, -16.2% (active); in the experiment on SNB-19 CNS, 92.4%; in the experiment with U251 CNS, 4.73% (active); in the experiment with PC-3 prostate, 13.7%. For the same compound, the growth with SK-MEL-5 melanoma is 95.6%; with UACC-62 melanoma, 82.4%; in the experiment on LOX IMVI melanoma it was -71.7% (active); in the experiment with SK-MEL-28 melanoma, 137%.
With `CCOC(=O)c1c(-c2ccc(Cl)cc2)c(C#N)c(=O)n(-c2ccccc2CC)c1N`, the growth in the experiment with HCT-15 colon was 89.7%; in the experiment with HT29 colon, 110%; with SNB-75 CNS, 89.8%; with SNB-19 CNS, 120%; in the experiment on U251 CNS, 90%; with PC-3 prostate, 77.5%. For the same compound, the growth in the experiment with SK-MEL-5 melanoma is 85.1%; in the experiment with UACC-62 melanoma, 68.8%; in the experiment with LOX IMVI melanoma, 95%; in the experiment with SK-MEL-28 melanoma, 99.3%.
On to `O=C1/C(=C\c2cccnc2)SC(=S)N1CCc1ccc(O)cc1`, for which the growth in the experiment on HCT-15 colon was 19.2%; with HT29 colon, 105%; in the experiment with SNB-75 CNS, -4.79% (active); in the experiment with SNB-19 CNS, 82.5%; in the experiment on U251 CNS, 68.3%; in the experiment with PC-3 prostate, 42.2%. Also, the growth was 90.1% with SK-MEL-5 melanoma, 59.9% with UACC-62 melanoma, 17.4% in the experiment with LOX IMVI melanoma and 71% in the experiment on SK-MEL-28 melanoma.
Turning to `COc1ccc(C2C(c3nn[nH]n3)=C(N)Oc3c2ccc2ccccc32)cc1` (stereo not given), the growth is 35% in the experiment with HCT-15 colon; 127% with HT29 colon; 39.9% in the experiment on SNB-75 CNS; 67.3% in the experiment on SNB-19 CNS; 73.3% with U251 CNS; 65.5% in the experiment with PC-3 prostate. Besides, the growth with SK-MEL-5 melanoma was 57.5%; in the experiment on UACC-62 melanoma, 45.9%; with LOX IMVI melanoma, 63.5%; in the experiment on SK-MEL-28 melanoma it was 57.4%.
Take `CCCCCCCCCCCCCCCCCC1=NCCN1CCOC1=C(Cl)C(=O)c2ccccc2C1=O`: the growth in the experiment on HCT-15 colon is 55.4%; in the experiment on HT29 colon, 65%; in the experiment on SNB-75 CNS it was 87.4%; in the experiment with SNB-19 CNS, 81.4%; with U251 CNS it was 66.4%; in the experiment with PC-3 prostate it was 55.3%. Moreover, the growth was 103% in the experiment on SK-MEL-5 melanoma, 40.6% in the experiment on UACC-62 melanoma, 66.6% in the experiment on LOX IMVI melanoma and 92.1% with SK-MEL-28 melanoma.
Regarding `CN1CCN(C(=O)c2c3c(n4ccccc24)C(=O)c2ncccc2C3=O)CC1`, the growth is 46% with HCT-15 colon; 93.3% in the experiment on HT29 colon; 39.9% with SNB-75 CNS; 50.4% in the experiment on SNB-19 CNS; 66.5% in the experiment on U251 CNS; 54.8% in the experiment on PC-3 prostate. Moreover, the growth in the experiment on SK-MEL-5 melanoma was 65.6%; with UACC-62 melanoma, 39.3%; in the experiment on LOX IMVI melanoma it was 30.3%; with SK-MEL-28 melanoma, 103%.
On to `O=[N+]([O-])c1ccc(Sc2cccc[n+]2[O-])c2nonc12`, for which the growth was 73.1% in the experiment on HCT-15 colon; 78.2% in the experiment with HT29 colon; 80.7% in the experiment with SNB-75 CNS; 88.3% with SNB-19 CNS; 2.22% (active) with U251 CNS; 41.8% in the experiment on PC-3 prostate. Further, the growth with SK-MEL-5 melanoma was 72.3%; with UACC-62 melanoma, 50.6%; in the experiment on LOX IMVI melanoma, 2.14% (active); in the experiment on SK-MEL-28 melanoma, 23.8%.
Take `Cc1c(C)c2c(c(C)c1OCC(=O)O)CC[C@@](C)(CCC[C@@H](C)CCC[C@@H](C)CCCC(C)C)O2`: the growth in the experiment with HCT-15 colon is -28.5% [50 µM] (active); in the experiment on HT29 colon, 6.19% [50 µM] (active); in the experiment with SNB-75 CNS, 67.6% [50 µM]; in the experiment with SNB-19 CNS, 17% [50 µM]; with U251 CNS it was -30.3% [50 µM] (active); in the experiment with PC-3 prostate, -16% [50 µM] (active). Moreover, the growth in the experiment with SK-MEL-5 melanoma is -77.1% [50 µM] (active); with UACC-62 melanoma, -75.2% [50 µM] (active); with LOX IMVI melanoma, -83.9% [50 µM] (active); in the experiment with SK-MEL-28 melanoma it was -15.1% [50 µM] (active).
Turning to `Cc1cc(N2CCCC2)nc(NCc2cc(Nc3ccnc4cc(Cl)ccc34)ccc2F)n1`, the growth in the experiment with HCT-15 colon was -74.3% (active); with HT29 colon, -41.6% (active); with SNB-75 CNS, -90.7% (active); with SNB-19 CNS it was 1.18% (active); in the experiment with U251 CNS it was -89.7% (active); in the experiment on PC-3 prostate, -38.8% (active). Moreover, the growth in the experiment on SK-MEL-5 melanoma is -98.6% (active); with UACC-62 melanoma it was -77.8% (active); in the experiment with LOX IMVI melanoma, -92.9% (active); in the experiment with SK-MEL-28 melanoma it was -71.4% (active).
Take `N#Cc1nc(C#N)c(Sc2ccccc2)c(Sc2ccccc2)c1Sc1ccccc1`: the growth in the experiment on HCT-15 colon is -53.7% (active); with HT29 colon it was -67.2% (active); in the experiment with SNB-75 CNS it was -61.2% (active); with SNB-19 CNS, -45.7% (active); in the experiment with U251 CNS, -81.9% (active); in the experiment on PC-3 prostate, 21.5%. Besides, the growth in the experiment with SK-MEL-5 melanoma was -93.2% (active); with UACC-62 melanoma, -57.2% (active); in the experiment with LOX IMVI melanoma, -79.2% (active); in the experiment with SK-MEL-28 melanoma, -84.3% (active).
